Results: PubChem BioAssay (NCATS)
Results filed as inconclusive are left out. Where a call stands in place of a potency, no number is given. Activity calls are given as the source filed them. The call rests on the fitted dose curve; in most records, active means well fitted inhibition curve with a large enough effect; inconclusive means small, poorly fitted or top-dose-only effect; inactive means no such curve, though single readings can be large or run the other way.

Molecular target: Furin (Homo sapiens) (UniProt P09958)
Assay: Furin counterscreen qHTS for Zika virus inhibitors (AID 1347149); further: nearly all actives have a fitted effect of over 70% in size
Settings: furin enzymatic counterscreen, fluorogenic substrate; series mostly up to 114 µM
Method in brief: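 Counterscreen measures cleavage of 2 microM BOC-RVRR-AMC, below its ~15 microM Km, by 5 nM full-length human furin at pH 7.0 after a 15-min compound preincubation. Inhibition derives from the 15-min fluorescence increase at 37C.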
Potency means the concentration at half of the fitted maximal effect.

Furin (Homo sapiens), sequence (P09958 whole entry, looked up): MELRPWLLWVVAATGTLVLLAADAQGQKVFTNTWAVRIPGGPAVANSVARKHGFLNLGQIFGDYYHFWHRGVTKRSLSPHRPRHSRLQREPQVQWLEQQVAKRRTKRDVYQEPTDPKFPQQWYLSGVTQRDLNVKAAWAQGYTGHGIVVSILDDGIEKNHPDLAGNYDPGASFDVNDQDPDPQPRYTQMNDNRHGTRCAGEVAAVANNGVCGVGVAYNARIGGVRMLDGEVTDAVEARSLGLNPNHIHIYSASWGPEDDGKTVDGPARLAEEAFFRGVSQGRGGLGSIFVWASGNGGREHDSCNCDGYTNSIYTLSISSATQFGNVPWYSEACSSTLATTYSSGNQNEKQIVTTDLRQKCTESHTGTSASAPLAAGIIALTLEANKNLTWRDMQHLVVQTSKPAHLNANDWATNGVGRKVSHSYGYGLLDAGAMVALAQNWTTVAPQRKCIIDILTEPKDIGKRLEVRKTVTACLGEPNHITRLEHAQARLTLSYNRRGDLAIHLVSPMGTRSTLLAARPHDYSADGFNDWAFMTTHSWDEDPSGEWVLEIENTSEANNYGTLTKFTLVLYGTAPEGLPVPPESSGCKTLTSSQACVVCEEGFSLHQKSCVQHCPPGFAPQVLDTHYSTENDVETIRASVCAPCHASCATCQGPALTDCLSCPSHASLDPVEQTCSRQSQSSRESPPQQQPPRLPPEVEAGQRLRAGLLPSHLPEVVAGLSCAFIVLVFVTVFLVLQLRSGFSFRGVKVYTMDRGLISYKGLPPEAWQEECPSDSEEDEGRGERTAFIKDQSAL

Structure (SMILES) | Potency
O=C(O)c1cnn(-c2nc3cc(OC(F)(F)F)c(Cl)cc3[nH]2)c1 | 90.2 µM (active)
CC(C)C1=CCC(C)(O)C(OC2OC(CO)C(O)C(O)C2O)C1 (stereo not drawn) | inactive
O=S(=O)(O)c1ccc2c(N=Nc3ccc(S(=O)(=O)O)c4ccccc34)c(O)c(S(=O)(=O)O)cc2c1 | inactive
